Source: PubChem BioAssay
Pf growth 96h – inhibits malaria parasite growth, 96 h; P. falciparum luciferase reporter growth, 96 h; Potency, µM (doses to about 28.7 µM), for inactives: at the highest dose activity change, negative = inhibition, usual class: inhibitors; 320,000 tested, 6.9% active; AID 504834; further: potency means the concentration at half of the fitted maximal effect
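Readout is luminescence from an integrated firefly luciferase in P. falciparum. Red cells, 2% hematocrit and 0.05% parasitemia final, were cultured with compound through two parasite generations (96 hours) at 37 C, 5% CO2.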
HCMV antiviral – human cytomegalovirus inhibition | HFF cells, HCMV-luciferase reporter, 72 h; active compounds read low | activity change, negative = inhibition, % at 57.5 µM | 410,000 tested, 4.5% active; in the data active means activity change below about -60%; inconclusive means no clear call, values can overlap the other calls; inactive means above about -39%
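Cell-based, HFFs, 1000 cells/well, 16 h 37C; cpds in DMSO + HCMV-luc, MOI 1 PFU/cell; 72 h 37C; OneGlo luminescence after 5 min RT; norm. to buffer vs Salinomycin 10uM.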
FBPA Giardia inh – Giardia lamblia aldolase inhibition | 290,000 tested, 0.71% active | Potency, µM (highest dose often 59.6 µM), for inactives: at the top dose activity, negative = inhibition, hits mostly inhibitors | A8B2U2 | AID 2451 | purified Giardia FBPA; further: potency means the concentration at half of the fitted maximal effect; nearly all actives have a fitted effect of over 55% in size
Target sequence (A8B2U2 whole entry, looked up): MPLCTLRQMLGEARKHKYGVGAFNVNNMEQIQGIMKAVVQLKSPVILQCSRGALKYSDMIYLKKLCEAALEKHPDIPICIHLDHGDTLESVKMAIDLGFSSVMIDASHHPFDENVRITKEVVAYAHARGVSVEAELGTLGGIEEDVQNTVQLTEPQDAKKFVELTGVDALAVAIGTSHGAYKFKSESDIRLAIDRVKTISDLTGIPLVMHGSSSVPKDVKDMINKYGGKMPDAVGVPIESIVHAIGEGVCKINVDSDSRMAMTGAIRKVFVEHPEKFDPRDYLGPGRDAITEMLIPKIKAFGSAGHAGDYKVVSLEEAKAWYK
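40 nM FBPA preincubated 10 min at RT with compound (up to 57.5 uM final), then substrate plus GAPDH/TPI/NAD/arsenate coupling and diaphorase/resazurin added. Fluorescence read after 20 min at RT, 525/598 nm.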
Sm TGR block – blocks Schistosoma mansoni thioredoxin glutathione reductase | purified TGR, DTNB reduction, TNB absorbance 405 nm | AID 485364 | 360,000 tested, 3% active | Q962Y6 | Potency, µM (series often up to 114 µM), without a hit: at the top dose activity change, negative = inhibition, most hits filed as inhibitors; further: potency means the concentration at half of the fitted maximal effect; nearly all actives have a fitted effect of over 60% in size
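TGR 20 nM + NADPH 100 uM (dispensed conc.), cpd preinc 15 min RT; start with NADPH (500 uM addition) then DTNB (15 mM addition). Kinetic TNB absorbance, 405 nm filter. Four-parameter Hill fit across titration.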
Pf growth 48h – inhibits P. falciparum growth in the first generation, 48 h. P. falciparum luciferase growth in erythrocytes, 48 h. Potency, µM (top dose mostly 28.7 µM), for inactives: at the highest dose activity change, negative = inhibition, usual class: inhibitors. 310,000 tested, 5.9% active. AID 504832; further: potency means the concentration at half of the fitted maximal effect
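Luciferase-expressing parasites in RBCs, 2% Hct / 0.1% parasitemia final; RPMI 1640 + 0.5% Albumax; 37 C, 5% CO2, one generation; luminescence read-out, lower signal = inhibition.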
Active calls of the source: *; ? = inconclusive; . = no result given; ! = not active in a repeat; [ ] = dose if it differs, or a comment. An excerpt weighted towards active compounds, which were near 14% of everything screened. Unless noted, the call rests on the fitted dose curve; in most records, active means well fitted curve in the direction sought with a large enough effect; inconclusive means small, poorly fitted or top-dose-only effect, or another doubt; inactive means no such curve, though single readings can be large; an effect the other way counts as inactive or inconclusive. On the % scale 0 is the no-effect control and ±100 the full control effect.

SMILES	Pf growth 96h	HCMV antiviral	FBPA Giardia inh	Sm TGR block	Pf growth 48h
CSCCCNC(=O)c1ccc(OC2CCN(CCc3ccccc3)CC2)cc1	13µM*	0	2%	10%	?
Cc1cc(C)nc(CCNC(=O)C2CCC(=O)N(Cc3ccccc3F)C2)n1 (centres undefined)	62%	43	.	0%	23%
Cc1cc(C)n2nc(N)nc2n1	.	-37	.	.	.
O=C(CC(C(=O)O)c1cccc(Br)c1)c1ccc(Cl)cc1 (centres undefined)	-9%	-19	5%	-1%	6%
[2H]c1c([2H])c([2H])c(-c2nc(N3CCCCCC3)sc2C(=O)c2ccccc2)c([2H])c1[2H]	4.1µM*	?	0%	15%	?
CN(C)CCCNC(=O)OC1CC2CC1[C@H]1CCCCN1C2=O (some centres undefined)	.	14	.	.	.
COc1ccc(C=NNc2nc3c([nH]2)c(=O)n(C)c(=O)n3C)cc1	.	21	.	.	.
COc1ccccc1N1CCN(CCCNC(=O)C2CCCN(c3ncnc4c3nc3n4CCCCC3)C2)CC1 (centres undefined)	?	-31	6%	-11%	?
COc1ccc(N(C(=O)c2ccccc2C)S(=O)(=O)c2ccc(C)cc2)cc1	.	-20	.	11%	.
CCOC(=O)C1=CCN(S(=O)(=O)c2ccccc2C)C1c1cccc(Cl)c1 (centres undefined)	.	-10	.	.	.
COc1ccc(-n2c(C)cc(C(=O)CSc3nnc(-c4ccoc4C)n3C)c2C)cc1	.	?	?	0%	9.3µM*
COC(=O)c1nc(N)sc1-c1ccccc1	9.3µM*	96	2%	17%	14%
O=C(Nc1cccc(Cl)c1N1CCOCC1)c1cc([N+](=O)[O-])ccc1N1CCOCC1	0%	56	6%	8%	?
Oc1ccc(C[C@H]2CN([C@@H](Cc3ccccc3)CN3CCC[C@@H]3CN3C(=S)NC[C@@H]3Cc3ccccc3)C(=S)N2CC2CCCCC2)cc1	.	-7	.	.	.
O=C(c1nnsc1S(=O)(=O)c1ccc(Cl)cc1)N1CCOCC1	?	52	2%	11µM*	-54%
Cc1cc(NC(=O)CCC(=O)N(c2ccc(F)cc2)C(C(=O)NC2CCCC2)c2ccc(C)o2)no1 (centres undefined)	32%	-20	11%	2%	9.3µM*
CCCCN(Cc1ccco1)C(=O)C1CCCN(c2ncnc3c2nc2n3CCCCC2)C1 (centres undefined)	15%	-93*	.	-22%	9.3µM*
Cc1cc(OCC(=O)N2CCN(c3ccccn3)CC2)cc(C)c1Br	-23%	-35	-6%	2%	5%
COc1ccc(N=Nc2cc(C)c(O)c(CN3CCCCC3)c2)cc1	0.26µM*	-16	-3%	?	0.26µM*
O=C(Nc1cccc(F)c1)N1CCc2nc(NCc3cccc(Oc4ccccc4)c3)ncc2C1	.	-78*	.	.	.
COC(=O)C1=C(N)Oc2cc(C)n(CCc3ccccc3)c(=O)c2C1c1cccnc1 (centres undefined)	?	0	-4%	-6%	10µM*
CCCCCCCCCCCCCCCCn1cc[n+](C)c1	2.1µM*!	-96*	2%	13%	3.3µM*
Oc1ccccc1-c1cc(-c2cccc(F)c2)n[nH]1	?	212	1%	-15%	-11%
COC(=O)C1=CO[C@@H](C)[C@H]2CN3CCc4c([nH]c5ccccc45)[C@@H]3C[C@H]12	?	-68*	?	-5%	?
CN(C)CCCN(C(=O)c1ccc2c(c1)CCCC2)c1nc2ccc(F)cc2s1	?	-29	-6%	-10%	8.3µM*
SMILES	Pf growth 96h	HCMV antiviral	FBPA Giardia inh	Sm TGR block	Pf growth 48h
Cc1cc(Nc2ccc(C)c(C)c2)n2nc(C)nc2n1	?	-1	3%	2%	0.74µM*
O=C(Cc1ccc(Br)cc1)Nc1ccc2[nH]ncc2c1	7%	34	-3%	-7%	47%
CN(C(=O)CC1C(=O)NCCN1Cc1ccc(F)c(F)c1)C1CCOCC1 (centres undefined)	?	-21	-20%	45µM*	43%
O=C(Cc1ccc(F)cc1)NCCS(=O)(=O)N1CCN(c2cccc(Cl)c2)CC1	-19%	-35	.	1%	6%
CCCOc1ccccc1C1C(C(=O)OC)=CN(C(C)C)C=C1C(=O)OC	.	-19	1%	7%	13µM*
O=C(CCn1cccc1)NCCc1ccc(Cl)cc1	10µM*	-10	2%	-34%	6%
O=C(NCC(=O)N1CCN(C/C=C/c2ccccc2)CC1)c1ccc(Br)cc1	.	-17	.	.	.
CC1=CC(C)(C)Nc2ccc(OC(=O)C(Cc3ccccc3)N3C(=O)c4ccccc4C3=O)cc21 (centres undefined)	3%	?	-3%	7%	?
COC(=O)c1ccccc1-c1c2ccc(=N)cc-2oc2cc(N)ccc12	0.33µM*	-97*	.	-4%	1.3µM*
O=C1/C(=C\c2ccco2)SC(=S)N1C1CCCCC1	?	.	-6%	40µM*	24%
CCC(=O)N1CCc2cc(S(=O)(=O)NCCC(=O)Nc3ccc(OC)cc3)ccc21	4%	-15	3%	-1%	5%
CSc1nc(C(=O)N2CCc3c([nH]c4ccccc34)C2c2ccccn2)cs1 (centres undefined)	18%	?	-5%	0%	0%
CCOC(=O)c1c(C)c(C(=O)NCc2ccc(Cl)cc2)c(C)n1CC	.	?	.	-1%	.
O=C(COC(=O)c1cc(S(=O)(=O)N2CCOCC2)ccc1F)NCc1ccco1	?	16	.	45µM*	54%
CCCCCCCCCCCCCCCC(=O)NCCCC(=O)O	.	.	6%	.	.
Cc1ccc(C)c(SCC(=O)NNC(=O)c2csc(N3CCOCC3)n2)c1	13%	-62*	.	0%	31%
CN1c2ccccc2C(C)(C)C12C=Nc1c(cc(N3CCOCC3)c3ccccc13)O2 (centres undefined)	?	-74*	-22%	-1%	?
OC(COCC1CC=CCC1)Cn1cnc2ccccc21 (centres undefined)	?	-23	-7%	5%	.
CC(C)(C)n1nnnc1C(c1cccs1)N1CCCC2(CCCCC2)C1 (centres undefined)	?	-13	-3%	-7%	5.2µM*
COc1ccccc1-c1nnc(C2CCN(S(=O)(=O)c3ccccc3)CC2)o1	.	-12	.	34%	.
O=C(Nc1cccc(NC(=O)c2ccccc2Cl)c1)c1ccc([N+](=O)[O-])o1	5%	-98*	-14%	?	?
Cc1ccc(CN2CCN(/N=C/c3ccc(O)c(O)c3)CC2)cc1	7%	1	-7%	32µM*	5%
O=C(O)[C@H]1CN(C/C=C/P(=O)(O)O)CCN1	12%	.	0%	.	-2%
CC(=O)Oc1ccc(N(C(C)=O)S(=O)(=O)c2cccs2)c2ccccc12	.	-24	-27%	?	4.1µM*
O=C(CSc1nc2c([nH]c3ccccc32)c(=O)n1-c1cccc(Cl)c1)N1CCc2ccccc21	.	33	.	3%	.
CCOc1cc(NC(=S)Nc2ccccc2)c(OCC)cc1NC(=O)c1ccccc1	8.3µM*	16	-3%	-2%	?
